This note sets out measurements from PubChem BioAssay (NCATS).

The structures appear in SMILES notation. Where “and” joins values, the source holds several entries; their conditions need not be identical. Identical values can stand only once. Inconclusive results are not listed. A structure can be active in one record and inactive in another. Calls of active or inactive are those of the source. Unless noted, calls come from the whole dose curve; as a rule, active = well fitted curve in the direction sought with a large enough effect; inconclusive = small, poorly fitted or top-dose-only effect, or another doubt; inactive = no such curve, though single readings can be large; an effect the other way counts as inactive or inconclusive. A value given as a limit tells only on which side of the number the result lay.

A short description of assay [1]: Cell Viability - Jurkat (AID 426;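 active = dose-dependent loss of cell ATP signal giving a full or clear fitted curve, ranked by lower potency value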; note: potency is the fitted concentration of half-maximal effect). The conditions noted are these: qHTS. An outline of the steps:
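qHTS, 1536-well; Jurkat E6-1, 5000 cells/well, complete medium; cpd 40 hr, 37 °C; CellTiter-Glo 20 min RT; luminescence. AC50 by Hill fit.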
In general terms: Quantitative high-throughput screening tests each substance at several concentrations.

Assay [2] in a line: Cell Viability - Hek293 (AID 427;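 active = compounds whose dose-response curve shows a full or clear partial loss of cell viability, called from curve shape rather than a numeric limit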;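 note: potency is the fitted concentration of half-maximal effect; cells exposed to compound for 40 hours at 37 °C before reading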). The following applies: qHTS. Summed up: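 HEK293 cells in complete medium were exposed to compound for 40 hr at 37 °C, then cellular ATP was read by CellTiter-Glo luminescence. Data were normalized to DMSO (basal) and 100 uM tamoxifen (100% inhibition), and AC50 came from Hill fits.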
Assay [3] in a line: Cellular Toxicity (caspase-3) BJ (AID 658). The conditions noted are these: BJ fibroblasts, luminescence; Potency: caspase-3 activation; series mostly up to 91.7 µM. Summed up:
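Readout: Caspase-Glo 3/7 luminescence increase in BJ cells after 16 hr treatment at 37 °C. Staurosporine and tamoxifen served as positive controls; AC50 values came from Hill modelling of data normalized to DMSO and 10 uM staurosporine.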

The target of assay [4] is Cytochrome P450 3A4 (Homo sapiens) (UniProt P08684). The assay can be described thus: qHTS Assay for Inhibitors and Substrates of Cytochrome P450 3A4 (AID 884). Note: nearly all actives have a fitted effect of over 50% in size. Note: potency is the fitted concentration of half-maximal effect. The following applies: recombinant CYP3A4, Luciferin-PPXE luminescence; series mostly up to 57.1 µM. Summed up:
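20 nM human CYP3A4 with 25 uM Luciferin-PPXE (at KM) in 200 mM KPO4, preincubated 10 min with compound; NADPH regeneration started a 60 min RT reaction. Luciferin detected by luminescence, normalized to 57 uM ketoconazole as full inhibition.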

Assay [5] addresses Glucocorticoid receptor (Homo sapiens) (UniProt P04150). As to the kind of experiment: qHTS assay for small molecule agonists of glucocorticoid receptor signaling (AID 588532; active = well fitted curve in the direction sought with a large enough effect in the signal ratio, with a control signal flat; the % refers to the signal ratio;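 note: 100% = dexamethasone at 0.1 µM and 0% = DMSO only wells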). The following applies: HeLa MMTV-bla, beta-lactamase ratio, agonist, 18 h; stronger effect = higher value; percent of dexamethasone control, DMSO zero. Summed up: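 Using MMTV-bla HeLa cells in medium with 1% stripped FBS and 25 mM HEPES, compounds were titrated and incubated overnight-length (18 h). Beta-lactamase cleavage of CCF4 was quantified by dual-emission fluorescence.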

In assay [6] the target is Thyroid hormone receptor beta (Homo sapiens) (UniProt P10828). The assay can be described thus: qHTS assay for small molecule agonists of thyroid hormone receptor beta signaling (AID 588545; calls by dose curve). The following applies: TR-UAS-bla GripTite HEK 293, beta-lactamase ratio, agonist mode, 18 h; series mostly up to 76.7 µM. An outline of the steps: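 Cells (2500/well) were seeded, incubated 4 hrs at 37 C, dosed with a compound series, incubated 18 hrs, loaded with CCF4 dye for 2 hrs at RT, then read for fluorescence. Data were scaled between DMSO (0%) and 10 nM T3 (100%).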
Chain of Thyroid hormone receptor beta (Homo sapiens) (P10828 whole entry, looked up): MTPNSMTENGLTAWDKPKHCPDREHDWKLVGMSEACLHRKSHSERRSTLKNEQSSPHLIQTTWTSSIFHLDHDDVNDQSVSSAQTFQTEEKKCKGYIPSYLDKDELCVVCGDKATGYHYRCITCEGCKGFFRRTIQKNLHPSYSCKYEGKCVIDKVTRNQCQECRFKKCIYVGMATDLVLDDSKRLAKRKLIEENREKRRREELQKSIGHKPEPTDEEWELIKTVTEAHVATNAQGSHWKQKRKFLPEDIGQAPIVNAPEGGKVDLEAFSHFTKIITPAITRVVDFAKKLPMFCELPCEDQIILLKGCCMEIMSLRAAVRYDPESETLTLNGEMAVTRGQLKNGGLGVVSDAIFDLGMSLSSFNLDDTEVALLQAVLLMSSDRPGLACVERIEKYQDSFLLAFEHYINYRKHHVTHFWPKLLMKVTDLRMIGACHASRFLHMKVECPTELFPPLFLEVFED

A short description of assay [7]: qHTS assay for small molecule agonists of the antioxidant response element (ARE) signaling pathway (AID 651741; active = well fitted activation curve with a large enough effect in the signal ratio; the % refers to the signal ratio; note: potency is the fitted concentration of half-maximal effect; for activation: % of control where 0% means no effect). The conditions noted are these: HepG2 ARE-bla reporter, beta-lactamase FRET ratio, 16 h; series mostly up to 96 µM. An outline of the steps: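 Quantitative HTS in HepG2 cells stably expressing an ARE-beta-lactamase reporter; 16 h compound exposure at 37 C, followed by 2 h room-temperature incubation with LiveBLAzer B/G FRET substrate and fluorescence measurement.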

Assay [8] is described as follows: qHTS assay for small molecule activators of the p53 signaling pathway (AID 651743; active = well fitted activation curve with a large enough effect in the signal ratio, not every such curve was filed as active; the % refers to the signal ratio; note: potency is the fitted concentration of half-maximal effect; for activation: % of control where 0% means no effect). The following applies: HCT-116 p53RE-bla, beta-lactamase FRET ratio, 16 h; activation: stronger effect = higher value. Summed up:
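Read-out is fluorescence intensity from the LiveBLAzer B/G FRET substrate, added for 2 hours at room temperature after HCT-116 p53RE-bla cells had been incubated with compounds for 16 hours at 37 C.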

Assay [9] is described as follows: qHTS assay for small molecule activators of the nuclear factor-kappa B (NF-kB) signaling pathway (AID 651749; active = well fitted activation curve with a large enough effect in the signal ratio; the % refers to the signal ratio; note: % of control where 0% means no effect). The conditions noted are these: NF-kB-bla ME-180 cells, beta-lactamase FRET ratio, 16 h; stronger effect = higher value. An outline of the steps:
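Readout: beta-lactamase reporter driven by an NF-kB response element, detected fluorescently as loss of FRET. Cells were the ME-180 line, treated 16 hr at 37C with pin-transferred compound.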

The nature of assay [10]: qHTS assay for small molecule disruptors of the mitochondrial membrane potential - 1 hr assay (AID 651754; calls by dose curve; note: nearly all actives have a fitted effect of over 35% in size; note: potency is the fitted concentration of half-maximal effect). The conditions noted are these: series mostly up to 92.2 µM. An outline of the steps: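 HepG2, 2,000 cells/well, overnight attachment; cpd or DMSO 1 hr, 37C/5% CO2; Mito-MPS dye 30 min, 37C; fluorescence monomer (490/535) and aggregate (540/590).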
Assay [11] has as its target Nuclear receptor ROR-gamma (Homo sapiens) (UniProt P51449). As to the kind of experiment: qHTS assay for small molecule antagonists of the retinoid-related orphan receptor gamma (ROR-gamma) signaling pathway (AID 651802). Note: nearly all actives have a fitted effect of over 60% in size. Note: potency is the fitted concentration of half-maximal effect. The following applies: ROR-gamma antagonist cell reporter assay; series mostly up to 92.2 µM. An outline of the steps:
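CHO, TET-inducible ROR + RORE-LUC reporter, 1536-well qHTS. Compound pinned, doxycycline added, 16hr 37C/5% CO2. ONE-Glo, 30 min RT, luminescence; signal drop scored as antagonism.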

Assay [12] can be described thus: qHTS assay for small molecule antagonists of the retinoid-related orphan receptor gamma (ROR-gamma) signaling pathway - cell viability counter screen (AID 720652; active = well fitted curve in the direction sought with a large enough effect in the repeat runs; an effect the other way counts as inactive or inconclusive;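 note: compound exposure lasted 16 hr before ATP read; % is set by controls: 0 for no effect and ±100 for the full control effect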). The conditions noted are these: RORgamma reporter cell line viability counter screen; series mostly up to 92.2 µM. Summed up:
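Luminescence from CellTiter-Glo after 30 min at room temperature reported cellular ATP as the cytotoxicity measure. Cells were the CHO reporter line with doxycycline-induced ROR-gamma expression, exposed to compound for 16 hr at 37 C.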

Assay [13] can be described thus: Cell Viability - NIH 3T3 (AID 541).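 Note: plate controls were DMSO alone for no effect and tamoxifen positive control for full effect; nearly all actives have a fitted effect of over 25% in size.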 The conditions noted are these: NIH 3T3 cell viability, qHTS; activity change, negative = cytotoxicity: at 92.2 µM (top of the series). Summed up:
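Luminescent ATP signal (CellTiter-Glo) served as the viability read-out after NIH 3T3 cells were exposed to compounds over a concentration range for 40 hr at 37 °C. Hill-equation modelling of concentration-response data gave AC50.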

The nature of assay [14]: Cell Viability - SH-SY5Y (AID 544).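 Note: 0% = DMSO alone and -100% = 100 µM tamoxifen; nearly all actives have a fitted effect of over 55% in size.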 The following applies: SH-SY5Y neuroblastoma cell viability; viability change, negative = cytotoxic: at 92.2 µM (top of the series). An outline of the steps:
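Luminescent ATP read-out (CellTiter-Glo) measures loss of viable SH-SY5Y neuroblastoma cells after 40 hr compound exposure at 37 °C. AC50 values derive from standard Hill modelling of qHTS concentration-response data.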

Assay [15] is described as follows: Cellular Toxicity (caspase-3) MRC-5 (AID 659). The conditions noted are these: MRC-5 cells, luminescence, normalized: DMSO 0%, 10 µM staurosporine 100%; series mostly up to 91.7 µM. Summed up: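 Concentration-dependent caspase 3/7 activation is measured in human normal lung fibroblasts (MRC-5) following 16-hour treatment. AC50 values come from standard Hill-equation modeling of luminescence normalized to DMSO and 10 uM staurosporine.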

Assay [16] addresses Vitamin D3 receptor (Homo sapiens) (UniProt P11473). As to the kind of experiment: qHTS assay for small molecule antagonists of vitamin D receptor signaling (AID 588541; calls by dose curve;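 note: receptor activated by calcitriol during compound treatment; % is set by controls: 0 for no effect and ±100 for the full control effect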). The following applies: HEK293T VDR-UAS-bla, beta-lactamase ratio, antagonist mode; series mostly up to 76.7 µM. An outline of the steps:
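Antagonist-mode beta-lactamase reporter assay: HEK293T VDR-UAS-bla cells were exposed to titrated compound alongside 1-alpha,25-dihydroxyvitamin D3 at 3 nM final for 16 h. Values were normalized to the 50 nM agonist control and DMSO basal, with IC50 and efficacy from Hill equation fits.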

Assay [17] has the same target. The assay can be described thus: qHTS assay for small molecule agonists of vitamin D receptor signaling (AID 588543; calls by dose curve;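 note: 0% = DMSO basal and 100% = reference agonist control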). The following applies: HEK293T VDR-UAS-bla, beta-lactamase ratio, 16 h; series mostly up to 76.8 µM. An outline of the steps:
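β-lactamase reporter, VDR-UAS-bla HEK293T, agonist mode. Cells plated 5 h at 37 °C, compound titration 16 h at 37 °C, CCF4 dye 2 h RT, ratio 460/530 nm. Hill fit → EC50, efficacy vs 50 nM 1α,25-(OH)2D3.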

In assay [18] the target is Voltage-gated inwardly rectifying potassium channel KCNH2 (Homo sapiens) (UniProt Q12809). The assay can be described thus: qHTS Assay for Small Molecule Inhibitors of the Human hERG Channel Activity (AID 588834).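 Note: top concentration of the series differs between compounds; % is set by controls: 0 for no effect and ±100 for the full control effect; lower thallium flux fluorescence means stronger hERG block; nearly all actives have a fitted effect of over 50% in size.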 The conditions noted are these: U2OS BacMam hERG, FluxOR thallium flux fluorescence; series mostly up to 92.2 µM. Summed up: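 Concentration-response qHTS measuring drop in thallium-sensitive dye signal. U2OS cells carrying BacMam hERG; compound exposure ~10 min, then stimulation buffer and 2 min read at 1 sec intervals.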
Chain of Voltage-gated inwardly rectifying potassium channel KCNH2 (Homo sapiens) (Q12809 whole entry, looked up): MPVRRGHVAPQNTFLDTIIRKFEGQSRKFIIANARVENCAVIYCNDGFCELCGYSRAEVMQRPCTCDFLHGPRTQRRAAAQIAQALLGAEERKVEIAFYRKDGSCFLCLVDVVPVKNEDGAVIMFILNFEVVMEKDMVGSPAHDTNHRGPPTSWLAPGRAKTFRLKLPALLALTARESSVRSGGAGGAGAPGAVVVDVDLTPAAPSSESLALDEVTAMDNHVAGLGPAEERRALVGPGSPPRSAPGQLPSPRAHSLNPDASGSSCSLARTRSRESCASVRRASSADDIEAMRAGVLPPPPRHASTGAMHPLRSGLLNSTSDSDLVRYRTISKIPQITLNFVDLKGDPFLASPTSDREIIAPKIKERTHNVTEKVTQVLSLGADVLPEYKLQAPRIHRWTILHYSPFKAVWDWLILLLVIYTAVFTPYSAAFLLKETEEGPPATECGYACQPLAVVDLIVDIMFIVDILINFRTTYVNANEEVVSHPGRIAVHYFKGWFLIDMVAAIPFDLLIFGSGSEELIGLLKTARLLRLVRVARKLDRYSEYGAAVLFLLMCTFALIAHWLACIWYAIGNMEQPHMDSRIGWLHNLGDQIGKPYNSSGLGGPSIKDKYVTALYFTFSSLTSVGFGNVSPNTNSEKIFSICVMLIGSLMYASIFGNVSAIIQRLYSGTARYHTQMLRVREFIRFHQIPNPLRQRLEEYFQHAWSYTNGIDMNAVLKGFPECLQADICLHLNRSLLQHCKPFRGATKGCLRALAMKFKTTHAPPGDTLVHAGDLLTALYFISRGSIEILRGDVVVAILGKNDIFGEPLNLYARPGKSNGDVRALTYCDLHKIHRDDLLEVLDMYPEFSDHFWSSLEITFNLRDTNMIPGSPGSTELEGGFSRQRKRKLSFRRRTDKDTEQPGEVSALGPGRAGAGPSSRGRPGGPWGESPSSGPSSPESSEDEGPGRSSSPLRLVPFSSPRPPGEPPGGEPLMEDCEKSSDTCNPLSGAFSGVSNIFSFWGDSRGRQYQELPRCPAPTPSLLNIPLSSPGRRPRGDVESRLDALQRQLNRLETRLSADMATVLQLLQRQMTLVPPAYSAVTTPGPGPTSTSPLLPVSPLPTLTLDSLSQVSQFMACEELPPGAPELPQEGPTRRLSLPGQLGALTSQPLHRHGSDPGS

For assay [19], the target named is Tumor necrosis factor (Homo sapiens) (UniProt P01375). The assay can be described thus: qHTS assay to identify small molecules that stimulate Tumor Necrosis Factor-alpha (TNF-alpha) secretion (AID 651757; active = well fitted curve in the direction sought with a large enough effect in the signal ratio; the % refers to the signal ratio; note: 0% is about no effect). The conditions noted are these: Human cells, HTRF 665/615 ratio; series mostly up to 92.2 µM. An outline of the steps:
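Read-out is HTRF, a TR-FRET sandwich of cryptate- and XL665-labeled anti-TNF-alpha antibodies detecting cytokine secreted by THP-1 cells. Cells had been incubated with test compounds at 37 C for 17 hrs beforehand.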

Assay [20] is described as follows: qHTS assay for small molecule activators of the human pregnane X receptor (PXR) signaling pathway (AID 720659; call rule not given here; note: 0% is about no effect). The conditions noted are these: DPX-2 HepG2 CYP3A4-luciferase, 24 h; series mostly up to 92.3 µM.

Chain of Tumor necrosis factor (Homo sapiens) (P01375 whole entry, looked up): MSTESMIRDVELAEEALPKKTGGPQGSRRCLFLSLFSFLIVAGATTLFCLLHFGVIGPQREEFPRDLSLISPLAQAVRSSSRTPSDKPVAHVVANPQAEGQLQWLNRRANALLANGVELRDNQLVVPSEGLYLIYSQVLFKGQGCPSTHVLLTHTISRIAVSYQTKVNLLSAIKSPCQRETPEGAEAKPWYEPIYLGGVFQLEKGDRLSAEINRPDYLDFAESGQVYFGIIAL
Chain of Nuclear receptor ROR-gamma (Homo sapiens) (P51449 whole entry, looked up): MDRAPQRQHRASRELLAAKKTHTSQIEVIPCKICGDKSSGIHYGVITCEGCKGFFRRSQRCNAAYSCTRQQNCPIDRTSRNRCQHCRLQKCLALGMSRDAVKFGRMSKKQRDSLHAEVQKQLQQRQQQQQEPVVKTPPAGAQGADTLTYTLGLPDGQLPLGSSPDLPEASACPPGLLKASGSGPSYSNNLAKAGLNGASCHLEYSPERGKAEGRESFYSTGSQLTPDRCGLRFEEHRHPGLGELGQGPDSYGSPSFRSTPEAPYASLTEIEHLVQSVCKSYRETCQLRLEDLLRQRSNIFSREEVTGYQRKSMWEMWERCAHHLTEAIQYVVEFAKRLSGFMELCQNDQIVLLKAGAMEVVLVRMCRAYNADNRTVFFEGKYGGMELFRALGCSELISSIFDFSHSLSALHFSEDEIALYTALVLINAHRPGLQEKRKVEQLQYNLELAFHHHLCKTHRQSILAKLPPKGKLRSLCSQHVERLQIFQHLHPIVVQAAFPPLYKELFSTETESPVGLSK
Chain of Vitamin D3 receptor (Homo sapiens) (P11473 whole entry, looked up): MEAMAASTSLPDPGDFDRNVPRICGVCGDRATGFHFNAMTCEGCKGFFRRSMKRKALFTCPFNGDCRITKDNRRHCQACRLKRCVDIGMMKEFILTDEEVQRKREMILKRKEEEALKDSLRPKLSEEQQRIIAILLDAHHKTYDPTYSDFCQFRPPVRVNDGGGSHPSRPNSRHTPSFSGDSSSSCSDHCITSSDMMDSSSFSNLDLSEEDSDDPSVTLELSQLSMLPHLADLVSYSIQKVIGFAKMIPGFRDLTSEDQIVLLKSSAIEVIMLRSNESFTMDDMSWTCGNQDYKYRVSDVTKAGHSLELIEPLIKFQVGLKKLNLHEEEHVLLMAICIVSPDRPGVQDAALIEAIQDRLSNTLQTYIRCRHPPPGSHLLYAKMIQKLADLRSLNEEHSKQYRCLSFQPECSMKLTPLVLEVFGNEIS
Chain of Cytochrome P450 3A4 (Homo sapiens) (P08684 whole entry, looked up): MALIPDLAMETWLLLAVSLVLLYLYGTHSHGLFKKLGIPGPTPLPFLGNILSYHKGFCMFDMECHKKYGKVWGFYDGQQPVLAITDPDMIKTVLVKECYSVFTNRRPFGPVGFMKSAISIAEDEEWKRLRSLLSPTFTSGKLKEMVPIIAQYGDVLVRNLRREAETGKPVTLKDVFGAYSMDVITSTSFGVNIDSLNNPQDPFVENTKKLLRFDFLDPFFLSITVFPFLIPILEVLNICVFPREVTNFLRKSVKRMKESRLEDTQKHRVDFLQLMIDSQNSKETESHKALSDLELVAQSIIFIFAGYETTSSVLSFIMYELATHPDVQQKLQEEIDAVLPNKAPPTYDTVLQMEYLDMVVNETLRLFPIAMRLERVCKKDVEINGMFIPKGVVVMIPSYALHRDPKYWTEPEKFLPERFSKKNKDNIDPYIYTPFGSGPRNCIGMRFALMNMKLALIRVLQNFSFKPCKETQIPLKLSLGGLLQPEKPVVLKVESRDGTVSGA
Chain of Glucocorticoid receptor (Homo sapiens) (P04150 whole entry, looked up): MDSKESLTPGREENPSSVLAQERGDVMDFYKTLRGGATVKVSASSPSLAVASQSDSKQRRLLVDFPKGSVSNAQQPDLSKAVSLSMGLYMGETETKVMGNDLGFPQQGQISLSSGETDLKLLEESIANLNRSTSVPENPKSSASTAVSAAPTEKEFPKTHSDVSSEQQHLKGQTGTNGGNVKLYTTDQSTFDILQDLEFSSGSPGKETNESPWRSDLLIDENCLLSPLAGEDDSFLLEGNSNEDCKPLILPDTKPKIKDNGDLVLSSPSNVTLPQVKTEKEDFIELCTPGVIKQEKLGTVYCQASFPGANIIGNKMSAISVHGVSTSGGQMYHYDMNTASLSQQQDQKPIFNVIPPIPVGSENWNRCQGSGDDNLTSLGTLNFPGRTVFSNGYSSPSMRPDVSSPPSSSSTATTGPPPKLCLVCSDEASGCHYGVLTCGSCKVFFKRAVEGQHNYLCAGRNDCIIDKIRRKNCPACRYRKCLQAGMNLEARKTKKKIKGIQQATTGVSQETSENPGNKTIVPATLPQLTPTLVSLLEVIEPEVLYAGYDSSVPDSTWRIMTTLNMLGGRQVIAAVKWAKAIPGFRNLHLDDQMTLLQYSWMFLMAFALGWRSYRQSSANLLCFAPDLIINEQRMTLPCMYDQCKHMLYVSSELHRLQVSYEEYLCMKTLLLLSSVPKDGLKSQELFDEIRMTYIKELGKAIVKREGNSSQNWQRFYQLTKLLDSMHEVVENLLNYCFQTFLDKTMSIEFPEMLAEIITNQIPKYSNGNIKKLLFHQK

Turning to `Nc1ccc(N=Nc2ccccc2)c(N)c1`, the Potency in assay [1] is > 92 µM (inactive); in [2] it was > 92 µM (inactive); in assay [4], 12.6 µM (active); in [7], 42.2 µM (active); in assay [10], 9.44 µM (active). In addition, the Potency entry in [3], in assay [6], in assay [11] and in assay [12] was “inactive” throughout. Moreover, the activation was -4.54% (inactive) in assay [5], -4.52% (inactive) in [8] and -1.7% (inactive) in assay [9].

Consider `C=CC1CO1` (stereo not drawn), for which the Potency in assay [1] and in [2] was > 92 µM (inactive) throughout. In addition, in assay [13], the activity change, negative = cytotoxicity was -8.56% (inactive). Moreover, the Potency entry in assay [14], in [3], in [4], in assay [16], in assay [17] and in [6] was “inactive” throughout. For the same compound, the Potency entry in [18], in [7], in assay [10], in [19], in assay [11] and in [12] was “inactive” each time. For the same compound, the outcome in assay [15] and in [20] was inactive. Also, the activation in [5] is -10.4% (inactive); in [8] it was -3.74% (inactive); in [9], 0.488% (inactive).

With `CCCCCCCCC1CO1` (stereo not drawn), the Potency in [1] and in assay [2] was > 92 µM (inactive) in each case. Moreover, the activity change, negative = cytotoxicity in assay [13] is -9.26% (inactive). The Potency entry in [14], in [3], in [4], in assay [16], in assay [17] and in [6] was “inactive” throughout. The Potency entry in [18], in assay [10], in assay [19], in assay [11] and in assay [12] was “inactive” in each case. Also, the compound was called inactive in assay [15] and in [20]. For the same compound, the activation is -2.27% (inactive) in assay [5] and -2.83% (inactive) in assay [8].

For `Cc1ccc(S(N)(=O)=O)cc1`, the Potency in assay [1] was > 92 µM (inactive); in assay [2], > 92 µM (inactive); in assay [7], “inactive and 68.6 µM (active)”. Further, the Potency result in assay [14], in assay [4], in [16], in [17], in assay [6] and in assay [18] was “inactive” each time. Also, the Potency entry in assay [10] and in assay [12] was “inactive” throughout. In addition, the call in [15] and in assay [20] was inactive. Besides, the activation is 1.06% (inactive) and -7.61% (inactive) in [5]; -4.8% (inactive) and 0.0231% (inactive) in [8]; 1.55% (inactive) and -0.345% (inactive) in [9].

With `NC(=O)c1ccc([N+](=O)[O-])cc1`, the Potency in assay [1] and in [2] was > 92 µM (inactive) each time. The activity change, negative = cytotoxicity in [13] is -5.57% (inactive). Besides, the Potency entry in assay [14], in assay [3], in assay [4], in [16], in [17] and in assay [6] was “inactive” each time. Further, the Potency entry in assay [18], in assay [7], in assay [10], in assay [19], in assay [11] and in [12] was “inactive” in each case. Further, the compound was classed as inactive in assay [15] and in assay [20]. For the same compound, the results for the activation in [5], in [8] and in [9] were 1.08% (inactive), -4.76% (inactive) and -0.545% (inactive), respectively.

As to `Nc1cnn([C@@H]2O[C@H](CO)[C@@H](O)[C@H]2O)c(=O)n1`, the figures for the Potency in [2], in [8] and in [11] were > 92 µM (inactive), 0.794 µM (active) and 5.31 µM (active), respectively. Moreover, the activity change, negative = cytotoxicity in assay [13] is 4.75% (inactive). Moreover, the Potency result in assay [14], in [3], in [4], in assay [16], in [17] and in assay [6] was “inactive” throughout. Besides, the Potency result in assay [18], in assay [7], in [10], in assay [19] and in assay [12] was “inactive” each time. Also, in [5], the activation was -5.2% (inactive). In addition, in assay [20], the call was inactive.
